# High-throughput results as filed in PubChem BioAssay.
# M1 antag – M1 muscarinic receptor (rat) antagonism. 64,000 compounds, 3.4% hits. CHO-M1 cells, Fluo-4 calcium, ACh EC80 antagonist mode; active compounds read low. P08482. B-score at 10 µM;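 active = calcium fluorescence response, raw or row-and-column corrected B-score, differing from the plate sample mean either way at a set confidence level, mostly lower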
# FXIa inh mix – blocks human factor XIa in pooled compound mixtures | 62,000 compounds, 0.19% hits | purified FXIa, fluorogenic substrate | inhibition, % at 5 µM;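 note: each value is inhibition by a whole ten-compound pool holding the compound; 0% = enzyme with no mixture and 100% = wells lacking enzyme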
# M1 agonist – agonists of M1 muscarinic receptor; AID 626; CHO-M1 cells, Fluo-4 calcium fluorescence, agonist mode; active compounds read high; 64,000 compounds, 3% hits; B-score at 10 µM;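 active = fluorescence rise, raw or as B-score row- and column-corrected plate score, outside the 99.7% band of its plate's samples, either direction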
# FXIIa mix inh – inhibitors of human coagulation factor XIIa, pooled mixtures | purified FXIIa, fluorogenic substrate | inhibition, % at 5 µM | 62,000 compounds, 0.2% hits | AID 684;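 note: 0% = enzyme without compound and 100% = no enzyme blank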
# Target sequence (P00748 20-372 limits assumed): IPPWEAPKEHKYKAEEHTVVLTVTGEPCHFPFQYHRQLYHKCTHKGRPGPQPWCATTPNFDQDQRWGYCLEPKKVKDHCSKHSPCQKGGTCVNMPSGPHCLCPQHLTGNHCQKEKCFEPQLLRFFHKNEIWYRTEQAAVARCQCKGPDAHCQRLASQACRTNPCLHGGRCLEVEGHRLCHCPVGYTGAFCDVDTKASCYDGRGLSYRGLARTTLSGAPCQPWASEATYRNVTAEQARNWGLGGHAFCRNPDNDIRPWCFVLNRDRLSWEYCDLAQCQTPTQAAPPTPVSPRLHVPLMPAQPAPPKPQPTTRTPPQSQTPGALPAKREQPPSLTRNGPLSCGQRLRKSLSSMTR
# Target sequence (P00748 373-615 limits assumed): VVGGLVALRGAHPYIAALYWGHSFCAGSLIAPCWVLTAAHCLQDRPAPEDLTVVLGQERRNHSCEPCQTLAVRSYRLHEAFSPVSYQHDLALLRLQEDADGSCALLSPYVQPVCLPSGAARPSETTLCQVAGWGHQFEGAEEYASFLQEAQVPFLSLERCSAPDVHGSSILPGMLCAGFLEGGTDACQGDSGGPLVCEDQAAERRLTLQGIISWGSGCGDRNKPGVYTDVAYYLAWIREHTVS
# JNK3 blocker – blocks human JNK3 kinase activity; purified JNK3 kinase activity, HTS; inhibition, % at 8 µM; 60,000 compounds, 0.61% hits; AID 746; in the data active = inhibition above about 17%;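 note: 0% = DMSO and 100% = reference inhibitor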
# HER2 expr 66K – lowers expression of human Her2 kinase; P04626; HER2 level % of control, % at 10 µM; 65,000 compounds, 0.69% hits; SKBR-3 HER2 protein level, AlphaScreen, 18-24 h; active compounds read low; AID 645;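 active = HER2 level under 5% of the carrier-only control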;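 note: 100% = DMSO carrier and 0% = 500 nM PU-H71 HSP90 inhibitor; lower value means stronger loss of Her2 protein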
# M1 antag confirm – confirmation of rat M1 muscarinic receptor antagonists; shares compounds with M1 antag; CHO-M1 cells, Fluo-4 calcium, ACh EC80 antagonism; active compounds read low; calcium response (max-min fluorescence) at 10 µM; 1,700 compounds, 43% hits; AID 677;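 active = calcium response below the same-plate mean of wells given acetylcholine alone at its 80%-effect dose, minus 3 SD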;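 note: raw fluorescence intensity difference in arbitrary instrument units and not normalized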
# mGluR4 antag – mGluR4 (human) activity, M1 antagonist secondary assay; shares compounds with M1 antag; CHO-mGluR4 calcium flux, Fluo-4 fluorescence, glutamate EC80; active compounds read low; fluorescence response (max-min) at 10 µM; 1,700 compounds, 0.9% hits;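 active = fluorescence response below the plate's average for near-maximal glutamate wells, less 3 SD of those wells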;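 note: raw unnormalized fluorescence span taken in the window right after glutamate addition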
# * = called active by the depositor; . = not tested or not shown. Most compounds without a hit are left out; they make up all but 6.9% or so of the library. Cut-off read from the data, not from the text of the source, unless noted: active = inhibition above about 20% (passing the limit was not always enough); inactive = the rest.
SMILES,M1 antag,FXIa inh mix,M1 agonist,FXIIa mix inh,JNK3 blocker,HER2 expr 66K,M1 antag confirm,mGluR4 antag
CCN1CCN(Cc2ccc(OCc3ccccc3)cc2)CC1,-4.4*,15,-0.62,6,2,117,345*,178
Nc1nonc1C(=O)NCCNC(=O)c1cccs1,-0.066,2,-0.028,5,0,88,.,.
COc1ccc(OC)c(NC(=O)C2C3CC4OC(=O)C2C4C3)c1 (stereo not given),0.083,2,0.084,-1,-2,111,.,.
O=C(CSc1ncn[nH]1)N1CCN(c2nnc(-c3ccccc3)c3ccccc23)CC1,-2.9*,0,0.003,5,-9,114,497*,208
COc1ccc(-c2cc(C(F)(F)F)nc(SCCC(=O)N3CCN4CCCC4C3)n2)cc1 (stereo not given),-3.4*,.,0.066,.,4,74,310*,248
COc1cc2cc(CN(Cc3cccnc3)C(=O)NCc3ccccc3)c(=O)[nH]c2cc1OC,0.84,2,0.45,0,7,110,.,.
CCNC(=O)Cc1ccc(NS(=O)(=O)c2ccc(F)cc2)cc1,0.15,11,-0.29,21,.,90,.,.
CCOC(=O)Nc1ccc2c(c1)N(C(=O)N1CCN(C)CC1)c1ccccc1S2,-15*,9,0.041,0,-5,101,14*,268
CCCc1cc(=O)oc2cc(C)cc(OC(=O)c3ccco3)c12,-2.9*,33*,-0.29,3,7,79,551,205
CS(=O)(=O)N(CC(=O)O)c1ccc2c(c1)OCO2,-4.1*,0,-0.035,-3,-14,87,655,254
COc1ccccc1C1/C(=C(\O)c2c(C)nc3c(C)cccn23)C(=O)C(=O)N1CCCN(C)C (stereo not given),0.37,-4,-0.31,4,6,78,.,.
CCn1c(SCC(=O)Nc2cccc(C)n2)nnc1-c1ccco1,0.02,9,-0.31,10,-2,83,.,.
O=c1n(-c2ccccc2)c(=O)n(Cc2ccccn2)n1Cc1ccccn1,-0.062,3,0.98,3,-1,91,.,.
CCCOc1ccc(C2c3c(oc4ccccc4c3=O)C(=O)N2CCCN2CCOCC2)cc1 (stereo not given),0.12,-10,-0.59,7,6,92,.,.
COC(=O)c1ccc(C2C(C(C)=O)=C(C)Nc3ncnn32)cc1 (stereo not given),-2.1,-26,-0.05,-2,1,113,.,.
O=C(O)c1ccccc1C(=O)NCc1ccccc1,-0.0033,5,1.2,9,.,103,.,.
Cc1onc(-c2c(Cl)cccc2Cl)c1C(=O)N1CCc2ccccc21,-8.3*,-4,0.5,0,-10,93,120*,226
O=c1oc2ccccc2c(N2CCCCC2)c1CN1CCCCC1,-0.5,-5,1.3,9,-6,80,.,.
CCCCC(c1nnnn1CCOC)N1CCN(c2cccc(OC)c2)CC1 (stereo not given),0.45,10,-0.088,0,-8,103,.,.
Oc1cccc(Nc2nc(NCC3CCCO3)c3ccccc3n2)c1 (stereo not given),-3.9*,7,1.6,-25,-9,131,357*,224
O=C(NCCN1CCOCC1)c1cc2sccc2n1Cc1ccc(Cl)cc1,-4.5*,4,-0.26,11,3,109,349*,239
Cc1ccc(Cn2c(CN3CC(C)OC(C)C3)nc3c2c(=O)[nH]c(=O)n3C)cc1 (stereo not given),-5.2*,11,0.036,3,-1,106,546,183
CCCCN(CC)CCNC(=O)c1cc2c(=O)n(C)c3ccccc3c2n1C,-4.3*,0,-0.048,-14,10,100,412*,229
COc1ccc(-n2c(SCC(N)=O)nc3sc4c(c3c2=O)CCN(C)C4)cc1,0.51,2,-1.1,11,4,157,.,.
NC(=O)COc1ccc(=O)n(-c2ccccc2)n1,-2.4*,6,-0.76,-7,3,97,564,226
S=C(c1ccc(-c2ccc(Cl)c(Cl)c2)o1)N1CCOCC1,-0.68,6,-1.2,1,-2,.,.,.
